# Activity calls are given as the source filed them.
# Experiments:
# [1] = system: Human papillomavirus type 1a protein E7 (residues 44-93); assay: HPV1a E7 fragment binders on microarrays, primary screen, biochemical, small-molecule microarray, residues 44-93, 635 nm fluorescence (AID 1108); conditions: small-molecule microarray binding, fluorescence 635 nm; higher = more signal;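 further: E7 fragment applied at 1 µg/mL in TBST for 1 h at 4 C; score combines spot fluorescence with its signal to noise ratio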
# [2] = modulators of HCV replicon luciferase signal, primary screen, HCV replication inhibitor project, Huh7 cells, luciferase reporter (AID 1109); conditions: 48 h, higher = more signal;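 further: huh7 hepatoma cells harbouring a luciferase neomycin HCV replicon reporter; luciferase luminescence as measure of HCV replicon replication; test concentration not given here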
# [3] = molecular target: Left-right determination factor 2 (Homo sapiens) (UniProt O00292); assay: LEFTY2 binders on small-molecule microarrays, primary screen, biochemical, small-molecule microarray, 635 nm fluorescence scan (AID 1110); conditions: LEFTY2 binding, higher = more signal
# Sequence of Left-right determination factor 2 (Homo sapiens) (O00292 whole entry, looked up): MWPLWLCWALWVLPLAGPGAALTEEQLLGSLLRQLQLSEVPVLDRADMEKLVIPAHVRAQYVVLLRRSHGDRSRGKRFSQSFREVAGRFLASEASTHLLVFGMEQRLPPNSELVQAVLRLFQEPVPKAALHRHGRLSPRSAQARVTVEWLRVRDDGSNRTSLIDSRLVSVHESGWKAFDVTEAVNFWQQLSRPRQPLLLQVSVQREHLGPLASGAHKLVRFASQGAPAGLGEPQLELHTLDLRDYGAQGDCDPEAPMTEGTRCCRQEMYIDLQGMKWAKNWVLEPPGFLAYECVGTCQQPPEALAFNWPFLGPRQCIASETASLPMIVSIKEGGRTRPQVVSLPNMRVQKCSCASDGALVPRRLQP
# [4] = molecular target: Calmodulin-1 (Homo sapiens) (UniProt P0DP23); assay: CALM1 binders on microarrays, EGTA buffer, profiling panel, biochemical, small-molecule microarray, Cy5-labelled CALM1 (AID 1111); conditions: Cy5-CALM1 binding fluorescence, higher = more signal;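 further: labelled calmodulin applied in Tris saline Tween buffer holding calcium plus EGTA and DTT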
# [5] = molecular target: Calmodulin-1 (Homo sapiens) (UniProt P0DP23); assay: calcium-bound CALM1 binders on microarrays, profiling panel, artefact control for SMM control-protein annotation, biochemical, small-molecule microarray, Cy5-labelled CALM1, plus calcium (AID 1112); conditions: Cy5-CALM1 binding fluorescence, higher = more signal;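 further: score merges spot fluorescence with signal to noise from triplicate slides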
# [6] = small-molecule microarray binders of probe aWnt5a, primary screen, biochemical, biotinylated probe, 635/667 nm fluorescence (AID 1113); conditions: higher = more signal;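 further: score merges 667 nm fluorescence intensity with signal-to-noise per printed feature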
# [7] = small-molecule microarray binders of probe aShh, primary screen, biochemical, biotinylated probe, 635/667 nm fluorescence (AID 1114); conditions: higher = more signal;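 further: probe is biotin-labelled aShh protein from a stem cell growth factor screen; measures binding of labelled protein to compounds printed on the slide; score merges feature fluorescence at 667 nm with signal-to-noise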
# [8] = small-molecule microarray binders of probe aNog, primary screen, biochemical, biotinylated probe, 635/667 nm fluorescence (AID 1115); conditions: higher = more signal;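 further: probe is biotinylated aNog protein used at 0.15 µg/mL for 1 h at 4 C; z-score combines 667 nm fluorescence of each spot with its signal to noise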
# [9] = molecular target: Torsin-1A-interacting protein 1 (Homo sapiens) (UniProt Q5JTV8); assay: LAP1 binders from COS7 cell lysate, primary screen, small-molecule microarray, 635/667 nm fluorescence (AID 1116); conditions: COS7-hLAP1 lysate binding, 635 nm fluorescence, higher = more signal
# Sequence of Torsin-1A-interacting protein 1 (Homo sapiens) (Q5JTV8 whole entry, looked up): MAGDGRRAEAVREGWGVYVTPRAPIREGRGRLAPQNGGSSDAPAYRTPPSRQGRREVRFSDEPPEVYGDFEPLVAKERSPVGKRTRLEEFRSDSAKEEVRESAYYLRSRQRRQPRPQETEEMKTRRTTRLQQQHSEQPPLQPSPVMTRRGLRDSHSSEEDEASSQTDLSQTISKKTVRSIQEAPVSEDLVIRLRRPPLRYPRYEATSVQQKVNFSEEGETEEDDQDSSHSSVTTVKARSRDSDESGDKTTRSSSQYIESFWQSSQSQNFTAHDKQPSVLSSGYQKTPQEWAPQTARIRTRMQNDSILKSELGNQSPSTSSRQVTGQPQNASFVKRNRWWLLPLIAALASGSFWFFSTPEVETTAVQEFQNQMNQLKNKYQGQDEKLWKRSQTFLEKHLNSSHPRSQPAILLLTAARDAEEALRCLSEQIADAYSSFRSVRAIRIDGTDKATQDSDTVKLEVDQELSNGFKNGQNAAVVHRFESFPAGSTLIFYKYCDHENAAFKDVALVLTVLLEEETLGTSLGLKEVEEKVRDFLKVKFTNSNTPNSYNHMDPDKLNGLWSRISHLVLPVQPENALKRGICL
# [10] = molecular target: Alpha-bungarotoxin (Bungarus multicinctus) (UniProt P60615); assay: alpha-bungarotoxin binders on microarray, profiling panel, artefact control for SMM control protein annotation, biochemical, small-molecule microarray, Alexa647 label, 635/667 nm fluorescence (AID 1117); conditions: alpha-BTX-A647 binding fluorescence, higher = more signal
# Sequence of Alpha-bungarotoxin (Bungarus multicinctus) (P60615 whole entry, looked up): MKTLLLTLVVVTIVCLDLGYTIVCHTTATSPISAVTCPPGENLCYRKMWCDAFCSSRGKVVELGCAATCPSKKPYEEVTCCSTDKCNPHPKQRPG
# Albumin (Bos taurus) = Albumin (Bos taurus) (UniProt P02769); assay: bovine serum albumin binders on microarray, profiling panel, artefact control for SMM control protein annotation, biochemical, small-molecule microarray, Alexa647 label, 635/667 nm fluorescence (AID 1118); conditions: BSA-A647 binding, fluorescence 635 nm, higher = more signal;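 further: score merges 667 nm emission intensity and signal-to-noise per printed compound spot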
# Sequence of Albumin (Bos taurus) (P02769 whole entry, looked up): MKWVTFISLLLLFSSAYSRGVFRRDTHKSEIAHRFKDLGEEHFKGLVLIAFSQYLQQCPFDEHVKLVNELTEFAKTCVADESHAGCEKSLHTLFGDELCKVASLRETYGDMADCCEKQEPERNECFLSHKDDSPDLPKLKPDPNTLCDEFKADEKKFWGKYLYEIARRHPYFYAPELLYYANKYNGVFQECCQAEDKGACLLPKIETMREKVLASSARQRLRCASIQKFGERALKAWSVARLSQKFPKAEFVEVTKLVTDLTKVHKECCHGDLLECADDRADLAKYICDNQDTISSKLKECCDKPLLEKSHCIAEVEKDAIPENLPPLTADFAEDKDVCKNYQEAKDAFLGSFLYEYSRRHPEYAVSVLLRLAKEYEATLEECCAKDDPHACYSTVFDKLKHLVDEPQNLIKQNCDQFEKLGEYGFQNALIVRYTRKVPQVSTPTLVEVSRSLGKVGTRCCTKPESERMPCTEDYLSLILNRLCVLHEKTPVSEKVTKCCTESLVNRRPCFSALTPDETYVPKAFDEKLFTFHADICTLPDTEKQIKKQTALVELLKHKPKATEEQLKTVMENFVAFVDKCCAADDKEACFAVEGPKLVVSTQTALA
# [11] = small-molecule microarray binders of probe aXIP, primary screen, biochemical, NeuroSMM set, 635/667 nm fluorescence (AID 1119); conditions: higher = more signal, called active from +8 up or from −8 down;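 further: probe is the protein aXip251-270 applied at 1 µg/mL to compound-printed slides; binding of probe to printed compounds measured as 667 nm fluorescence plus signal to noise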
# [12] = small-molecule binders of probe aNOTCH3, primary screen, biochemical, small-molecule microarray, 635/667 nm fluorescence (AID 1120); conditions: higher = more signal;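 further: probe is a biotin-tagged antibody raised against NOTCH3 rather than NOTCH3 protein; score merges spot fluorescence near 667 nm with spot signal to noise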
# [13] = small-molecule binders of probe aNOTCH2, primary screen, biochemical, small-molecule microarray, 635/667 nm fluorescence (AID 1121); conditions: higher = more signal;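 further: score merges feature fluorescence read at 667 nm with its signal to noise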
# [14] = molecular target: Carbonic anhydrase 2 (Homo sapiens) (UniProt P00918); assay: CAII small-molecule binders, profiling panel, biochemical, small-molecule microarray, Alexa647-labelled CAII (AID 1122); conditions: CAII-A647 binding fluorescence, higher = more signal
# [15] = COS7 lysate on small-molecule microarray, probe aHis, 635 nm (AID 1123); conditions: COS7 cell lysate, fluorescence, higher = more signal;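 further: z-score combines 667nm fluorescence intensity with signal-to-noise per printed compound spot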
# [16] = compound binding in COS7 lysate, probe aLAP1, primary screen, cell lysate, small-molecule microarray (AID 1124); conditions: probe aLAP1, fluorescence, higher = more signal;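 further: lysate comes from COS7 cells expressing LAP1 and is applied at 0.3 µg/mL; score merges spot fluorescence near 667 nm with signal-to-noise over triplicate slides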
# Sam68 (KHDRBS1) = assay: Sam68 small-molecule binders, primary screen, biochemical, small-molecule microarray, 635 nm fluorescence (AID 1125); conditions: small-molecule microarray binding, higher = more signal;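 further: score merges 667 nm channel intensity with signal to noise over triplicate slides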
# [17] = system: Chordin-like protein 2 (CHRDL2); assay: CHRDL2 small-molecule binders, primary screen, biochemical, small-molecule microarray, 635 nm fluorescence (AID 1126); conditions: small-molecule microarray binding, fluorescence 635 nm; higher = more signal;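 further: printed compound slides probed with Chrdl2 protein at 4 µg/mL for 1 h at 4 C; score merges 667 nm emission intensity with signal to noise over three replicate slides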
# [18] = molecular target: Concanavalin-A (Canavalia ensiformis) (UniProt P02866); assay: ConA small-molecule binders, primary screen, artefact control for SMM control protein annotation, biochemical, small-molecule microarray, Alexa647 label, 635 nm (AID 1127); conditions: ConA-A647 binding fluorescence, higher = more signal;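 further: z combines 667 nm emission intensity with signal-to-noise across three replicate slides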
# Sequence of Concanavalin-A (Canavalia ensiformis) (P02866 whole entry, looked up): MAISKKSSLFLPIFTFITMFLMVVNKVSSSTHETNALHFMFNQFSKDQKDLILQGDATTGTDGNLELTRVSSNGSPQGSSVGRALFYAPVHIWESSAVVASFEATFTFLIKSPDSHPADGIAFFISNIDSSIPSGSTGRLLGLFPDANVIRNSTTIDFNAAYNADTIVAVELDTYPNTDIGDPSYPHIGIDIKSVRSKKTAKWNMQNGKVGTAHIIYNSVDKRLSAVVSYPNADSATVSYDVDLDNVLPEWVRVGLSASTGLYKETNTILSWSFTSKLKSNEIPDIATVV
Structure (SMILES),composite z-score [1],z-score [2],composite z-score [3],composite z-score [4],composite z-score [5],composite z-score [6],composite z-score [7],composite z-score [8],composite z-score [9],composite z-score [10],composite z-score (Albumin (Bos taurus)),composite Z-score [11],composite z-score [12],composite z-score [13],composite z-score [14],composite z-score [15],composite z-score [16],composite z-score (Sam68 (KHDRBS1)),composite z-score [17],composite z-score [18]
Cc1ccc(S(=O)(=O)N[C@H]2COC(=O)CC=C[C@H](C)COC(=O)N[C@@H](C)C(=O)CC=C[C@@H]2C)cc1,-0.417,-0.47,1.05,-0.643,-1.39,-0.1,-0.0243,-0.345,0.0478,0.0411,-0.0363,-1.01 (inactive),-0.178,-0.145,-0.461,-0.43,-0.314,0.269,1.52,0.152
C=CCNC(=O)[C@H]1[C@@H]2C(=O)O[C@@H](c3ccccc3)[C@@H](c3ccccc3)N2[C@@H](c2ccccc2OCCO)[C@]12C(=O)N(C(=O)OCCOC)c1ccc(C#CCC(C(=O)OC)C(=O)OC)cc12,-0.29,-1.22,0.208,1.57,0.865,-0.012,0.217,0.419,0.926,1.87,0.255,1.06 (inactive),-0.0448,-0.0829,0.634,2.13,0.689,1.3,-0.052,1.12
CSCC[C@@H]1NC(=O)CC=C[C@@H](C)COC(=O)[C@H](CCSC)NC(=O)CC=C[C@@H](C)COC1=O,-0.507,-0.116,0.42,-1.21,-0.58,-0.168,0.0756,-0.255,-0.242,-0.222,-0.767,0.559 (inactive),-0.205,-0.135,-0.342,-0.45,-0.524,-0.32,1.39,-0.796
CC(c1ccccc1)C(O)C1C=CC2C(=O)N(C)C(=O)C2N1N(c1ccccc1)c1ccccc1 (stereo not given),-0.304,0.37,-0.789,1.08,0.723,-0.0057,0.809,0.332,0.765,-0.212,0.867,0.543 (inactive),0.207,0.0605,0.507,1.57,0.19,0.431,-0.852,-0.597
Cc1ccc(S[C@]2(C(=O)NCCN3CCOCC3)CC(=O)N(C3Cc4ccccc4C3)[C@@H]2c2ccc(CO)cc2I)cc1,0.0913,-1.69,-1.71,-0.0071,-0.0474,0.0718,-0.0553,0.79,0.0697,1.74,0.545,2.61 (inactive),-0.0903,0.116,0.576,1.42,0.39,0.458,-2.56,-0.587
[N-]=[N+]=NCc1ccccc1[C@H]1OC(c2ccc(OCCCO)cc2)=N[C@@]1(Cc1ccccc1N=[N+]=[N-])C(=O)NCc1ccccc1,0.716,-2.02,-0.334,1.54,0.642,0.239,0.407,0.57,0.447,1.71,0.763,0.945 (inactive),0.286,0.0243,0.579,1.65,0.174,1.31,-0.633,1.12
O=C(N1CCCCC1)[C@@]1(CCS(=O)(=O)c2ccccc2)N=C(c2ccc(OCCCO)cc2)O[C@H]1c1ccccc1,1.48,-3.07,-0.197,-0.215,-0.688,0.212,0.427,-0.133,1.77,-0.0166,-0.0092,-0.595 (inactive),0.0876,-0.0872,0.663,3.28,0.343,1.29,-0.58,0.639
N#Cc1ccc(NN2C(C(O)c3ccc(I)cc3)C=CC3C(=O)N(c4ccccc4)C(=O)C32)cc1 (stereo not given),1.48,1.56,-0.417,1.58,0.526,0.0803,-0.16,1.56,0.0108,1.32,0.946,0.128 (inactive),0.212,0.139,0.74,2.21,-0.809,1.29,-0.389,1.12
C=CC[C@]1(C(=O)O)N=C(c2ccc(OCCCO)cc2)O[C@H]1c1ccccc1N=[N+]=[N-],-0.914,1.65,-0.753,1.74,0.768,0.055,-0.0243,-0.0069,1.45,0.0298,0.548,0.0407 (inactive),0.0807,-0.159,0.668,1.45,1.24,0.0203,-0.37,0.642
COCCOC(=O)N1C(=O)[C@@]2(c3cc(C#CC4=CCCCC4)ccc31)[C@H](C(=O)NC[C@H](O)c1ccccc1)[C@H]1C(=O)O[C@H](c3ccccc3)[C@H](c3ccccc3)N1[C@@H]2c1ccc(OCCO)cc1,1.41,-2.08,0.537,0.774,-0.206,0.0115,-0.279,0.165,1,1.28,0.723,-0.0384 (inactive),0.0739,-0.0986,0.224,1.9,-0.0647,1.3,0.629,1.12
C=CC[C@]1(C(N)=O)N=C(c2ccc(OCCCO)cc2)O[C@H]1c1ccccc1CN=[N+]=[N-],1.03,-1.33,-1.11,1.91,1.14,-0.124,-0.203,0.165,1.87,1.03,1.05,0.221 (inactive),-0.0502,-0.0785,0.856,2.69,0.623,1.11,-0.63,0.885
